The full data set covers some 7,900 targets. This sample favours those with a hit. About 0.6% of all pairs of compound and target were hits. Values without a mark were called inactive.

log2 fold change data for 34 targets are collected here from the supplement of paper PMC10849652.

Sequence of UniProt P51911 (P51911 whole entry, looked up): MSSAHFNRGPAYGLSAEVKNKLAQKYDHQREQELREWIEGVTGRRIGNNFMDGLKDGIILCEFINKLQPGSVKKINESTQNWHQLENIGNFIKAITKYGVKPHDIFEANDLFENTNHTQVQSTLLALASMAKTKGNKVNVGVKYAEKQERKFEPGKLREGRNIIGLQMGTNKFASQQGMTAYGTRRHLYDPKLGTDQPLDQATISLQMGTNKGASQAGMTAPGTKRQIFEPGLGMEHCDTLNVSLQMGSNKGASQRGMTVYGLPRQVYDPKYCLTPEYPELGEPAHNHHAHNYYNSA
Sequence of UniProt Q69YH5 (Q69YH5 whole entry, looked up): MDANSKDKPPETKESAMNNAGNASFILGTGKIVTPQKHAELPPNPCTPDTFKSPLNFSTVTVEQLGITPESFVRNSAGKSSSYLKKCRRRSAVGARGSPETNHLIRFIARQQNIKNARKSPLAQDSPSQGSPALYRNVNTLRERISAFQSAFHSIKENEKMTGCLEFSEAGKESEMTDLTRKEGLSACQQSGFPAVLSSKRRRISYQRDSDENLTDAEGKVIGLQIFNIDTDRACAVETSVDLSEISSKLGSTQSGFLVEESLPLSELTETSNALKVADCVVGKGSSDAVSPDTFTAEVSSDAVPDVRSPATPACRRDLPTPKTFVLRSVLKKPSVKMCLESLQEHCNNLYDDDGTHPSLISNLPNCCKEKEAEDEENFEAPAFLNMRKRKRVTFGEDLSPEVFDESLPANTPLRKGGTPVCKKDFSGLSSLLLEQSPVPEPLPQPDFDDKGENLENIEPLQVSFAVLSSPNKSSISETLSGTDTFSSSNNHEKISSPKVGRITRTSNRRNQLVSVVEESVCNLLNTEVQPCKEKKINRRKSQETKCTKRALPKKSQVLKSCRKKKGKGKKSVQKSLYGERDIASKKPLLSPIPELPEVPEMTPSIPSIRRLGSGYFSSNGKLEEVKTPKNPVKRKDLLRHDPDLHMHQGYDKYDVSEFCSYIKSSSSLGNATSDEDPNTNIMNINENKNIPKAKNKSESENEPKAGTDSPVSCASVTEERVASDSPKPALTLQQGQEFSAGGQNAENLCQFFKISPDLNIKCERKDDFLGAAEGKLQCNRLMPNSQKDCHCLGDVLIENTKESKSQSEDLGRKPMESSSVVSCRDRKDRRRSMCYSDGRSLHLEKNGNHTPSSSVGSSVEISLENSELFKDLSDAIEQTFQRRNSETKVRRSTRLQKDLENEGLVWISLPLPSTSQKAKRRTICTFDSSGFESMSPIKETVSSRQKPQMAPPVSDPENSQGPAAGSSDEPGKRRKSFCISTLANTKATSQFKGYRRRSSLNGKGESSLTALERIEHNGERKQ
Sequence of UniProt P51795 (P51795 whole entry, looked up): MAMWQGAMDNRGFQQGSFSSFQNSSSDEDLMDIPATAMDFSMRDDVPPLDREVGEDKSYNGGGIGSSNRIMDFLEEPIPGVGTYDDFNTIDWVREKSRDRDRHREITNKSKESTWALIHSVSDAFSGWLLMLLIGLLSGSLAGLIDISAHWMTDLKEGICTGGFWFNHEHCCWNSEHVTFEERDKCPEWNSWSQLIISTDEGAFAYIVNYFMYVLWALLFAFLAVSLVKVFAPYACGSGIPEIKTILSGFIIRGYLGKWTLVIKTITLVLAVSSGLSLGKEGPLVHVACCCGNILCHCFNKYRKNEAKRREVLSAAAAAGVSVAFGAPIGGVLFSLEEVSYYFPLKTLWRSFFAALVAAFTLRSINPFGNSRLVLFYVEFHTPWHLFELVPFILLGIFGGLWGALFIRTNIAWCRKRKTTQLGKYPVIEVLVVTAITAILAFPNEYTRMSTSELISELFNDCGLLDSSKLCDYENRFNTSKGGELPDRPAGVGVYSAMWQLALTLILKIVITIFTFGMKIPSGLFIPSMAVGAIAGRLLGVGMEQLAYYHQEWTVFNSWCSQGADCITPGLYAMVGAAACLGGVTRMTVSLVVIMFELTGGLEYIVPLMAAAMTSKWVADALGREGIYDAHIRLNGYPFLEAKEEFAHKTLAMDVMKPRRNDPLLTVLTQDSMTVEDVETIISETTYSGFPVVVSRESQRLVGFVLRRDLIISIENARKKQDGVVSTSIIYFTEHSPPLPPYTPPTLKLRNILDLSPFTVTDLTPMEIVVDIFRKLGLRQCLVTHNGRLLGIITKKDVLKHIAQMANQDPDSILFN
Sequence of UniProt O43529 (O43529 whole entry, looked up): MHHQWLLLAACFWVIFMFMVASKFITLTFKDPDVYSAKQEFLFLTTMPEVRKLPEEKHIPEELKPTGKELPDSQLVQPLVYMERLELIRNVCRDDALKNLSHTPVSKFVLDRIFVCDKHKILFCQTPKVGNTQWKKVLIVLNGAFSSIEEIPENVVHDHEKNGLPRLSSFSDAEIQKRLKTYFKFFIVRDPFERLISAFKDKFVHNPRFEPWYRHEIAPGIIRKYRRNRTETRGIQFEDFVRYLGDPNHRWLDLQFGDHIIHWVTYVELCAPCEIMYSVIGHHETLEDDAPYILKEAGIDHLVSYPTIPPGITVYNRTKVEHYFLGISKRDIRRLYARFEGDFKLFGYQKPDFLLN
Sequence of UniProt P55211 (P55211 whole entry, looked up): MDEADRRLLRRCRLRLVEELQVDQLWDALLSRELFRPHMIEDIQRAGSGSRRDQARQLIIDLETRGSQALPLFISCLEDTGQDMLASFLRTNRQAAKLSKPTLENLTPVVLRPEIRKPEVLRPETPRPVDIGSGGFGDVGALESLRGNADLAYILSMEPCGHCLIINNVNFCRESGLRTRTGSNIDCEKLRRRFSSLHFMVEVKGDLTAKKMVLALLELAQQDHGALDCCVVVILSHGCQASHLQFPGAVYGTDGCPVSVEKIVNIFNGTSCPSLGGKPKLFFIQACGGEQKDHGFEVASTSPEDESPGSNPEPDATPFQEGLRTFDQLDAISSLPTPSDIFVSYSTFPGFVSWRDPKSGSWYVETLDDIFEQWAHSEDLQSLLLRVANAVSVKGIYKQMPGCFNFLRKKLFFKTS
Sequence of UniProt Q9BWU1 (Q9BWU1 whole entry, looked up): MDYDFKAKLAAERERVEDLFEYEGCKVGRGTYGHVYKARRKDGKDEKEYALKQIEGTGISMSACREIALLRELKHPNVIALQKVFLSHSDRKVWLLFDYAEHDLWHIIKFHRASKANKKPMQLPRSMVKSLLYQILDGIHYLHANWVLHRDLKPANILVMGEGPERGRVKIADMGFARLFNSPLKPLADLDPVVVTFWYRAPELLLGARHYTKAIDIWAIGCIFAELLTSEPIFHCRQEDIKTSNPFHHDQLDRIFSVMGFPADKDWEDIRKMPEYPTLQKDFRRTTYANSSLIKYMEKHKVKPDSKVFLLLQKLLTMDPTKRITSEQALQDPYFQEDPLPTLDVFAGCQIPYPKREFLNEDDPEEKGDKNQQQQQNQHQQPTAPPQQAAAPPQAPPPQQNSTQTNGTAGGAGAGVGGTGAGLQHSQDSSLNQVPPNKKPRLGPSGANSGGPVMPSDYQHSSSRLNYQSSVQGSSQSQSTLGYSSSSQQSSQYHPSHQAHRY
Sequence of UniProt Q14746 (Q14746 whole entry, looked up): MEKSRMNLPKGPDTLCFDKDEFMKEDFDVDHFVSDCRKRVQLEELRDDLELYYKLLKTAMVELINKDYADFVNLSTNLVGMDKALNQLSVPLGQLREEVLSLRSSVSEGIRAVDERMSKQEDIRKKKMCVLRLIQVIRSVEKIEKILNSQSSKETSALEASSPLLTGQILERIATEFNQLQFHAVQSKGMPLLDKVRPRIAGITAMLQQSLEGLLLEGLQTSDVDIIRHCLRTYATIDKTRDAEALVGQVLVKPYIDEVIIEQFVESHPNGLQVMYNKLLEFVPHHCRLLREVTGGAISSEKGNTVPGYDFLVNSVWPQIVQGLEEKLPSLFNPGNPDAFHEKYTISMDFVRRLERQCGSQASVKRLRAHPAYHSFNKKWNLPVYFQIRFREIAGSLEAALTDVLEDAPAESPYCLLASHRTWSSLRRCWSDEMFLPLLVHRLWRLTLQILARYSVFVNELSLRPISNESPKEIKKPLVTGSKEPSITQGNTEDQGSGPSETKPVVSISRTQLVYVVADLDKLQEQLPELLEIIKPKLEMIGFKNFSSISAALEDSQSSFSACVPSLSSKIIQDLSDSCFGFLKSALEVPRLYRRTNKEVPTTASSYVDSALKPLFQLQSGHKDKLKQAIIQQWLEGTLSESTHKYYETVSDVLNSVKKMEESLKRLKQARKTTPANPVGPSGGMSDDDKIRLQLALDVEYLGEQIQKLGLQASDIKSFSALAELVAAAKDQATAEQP
Sequence of UniProt Q9Y2V0 (Q9Y2V0 whole entry, looked up): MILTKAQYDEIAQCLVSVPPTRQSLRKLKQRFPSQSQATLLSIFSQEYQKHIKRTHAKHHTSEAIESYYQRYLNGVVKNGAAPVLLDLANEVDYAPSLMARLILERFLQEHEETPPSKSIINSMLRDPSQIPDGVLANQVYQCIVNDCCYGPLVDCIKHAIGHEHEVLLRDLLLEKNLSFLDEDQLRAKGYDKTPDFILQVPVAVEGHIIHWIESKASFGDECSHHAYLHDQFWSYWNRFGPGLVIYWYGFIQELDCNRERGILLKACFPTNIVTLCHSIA
Sequence of UniProt Q14061 (Q14061 whole entry, looked up): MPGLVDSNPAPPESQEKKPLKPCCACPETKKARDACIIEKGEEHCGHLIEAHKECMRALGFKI
Sequence of UniProt Q9P0B6 (Q9P0B6 whole entry, looked up): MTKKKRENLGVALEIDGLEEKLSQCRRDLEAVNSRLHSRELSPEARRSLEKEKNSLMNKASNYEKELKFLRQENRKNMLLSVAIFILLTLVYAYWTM
Sequence of UniProt Q9UJA2 (Q9UJA2 whole entry, looked up): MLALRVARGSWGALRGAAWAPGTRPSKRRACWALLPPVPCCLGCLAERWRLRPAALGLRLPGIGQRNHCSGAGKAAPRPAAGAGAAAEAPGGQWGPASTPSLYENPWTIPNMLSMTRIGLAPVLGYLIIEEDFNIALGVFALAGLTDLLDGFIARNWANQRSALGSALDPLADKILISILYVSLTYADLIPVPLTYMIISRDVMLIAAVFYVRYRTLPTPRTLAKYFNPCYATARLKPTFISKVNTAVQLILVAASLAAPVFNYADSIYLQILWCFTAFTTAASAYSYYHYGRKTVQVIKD

Compound in one assay: Cc1sc2c(c1C)C(c1ccc(Cl)cc1)=N[C@@H](CC(=O)OC(C)(C)C)c1nnc(C)n1-2
Nature of the assay: log2 fold change, soluble protein after heating vs DMSO (PISA); higher = thermal stabilisation; K562 cells, 10 uM, 30 min; active = over 0.2 and 3.5 SD of the protein, either way, in both replicates (recomputed). In outline:
(§1)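 Quantification of soluble protein used TMTpro 16plex LC-MS/MS, with channel sums equalised. Samples were the supernatant after 21,000xg for 90 min of pooled aliquots from K562 cells (2×10^6 cells/mL) treated with 10 μM compound for 30 min, heated for 3 min over 48°C-58°C, and extracted in PBS with 0.5% NP-40 at 4°C. Values, from duplicates, describe thermal stability against control samples on a log2 fold-change scale.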
COMMD1 (UniProt Q8N668): the log2 fold change was 0.162.

Consider CD84 (UniProt Q9UIB8), for which the log2 fold change is -0.079.

In the case of C5orf30 (UniProt Q96GV9), the log2 fold change was -0.417.

For the target CCDC167 (UniProt Q9P0B6), the log2 fold change is -0.124.

In the case of CA1 (UniProt E5RIF9), the log2 fold change is 0.143.

With CDCA2 (UniProt Q69YH5), the log2 fold change was -0.003.

For COG2 (UniProt Q14746), the log2 fold change is 0.141.

For CAB39L (UniProt Q9H9S4), the log2 fold change was 0.285.

Turning to CDK19 (UniProt Q9BWU1), the log2 fold change is 0.021.

Take CNN1 (UniProt P51911): the log2 fold change is -0.004.

As to C15orf41 (UniProt Q9Y2V0), the log2 fold change was -0.011.

For CASP9 (UniProt P55211), the log2 fold change is 0.05.

For CPNE5 (UniProt Q9HCH3), the log2 fold change was 0.146.

Regarding C19orf54 (UniProt Q5BKX5), the log2 fold change is 0.004.

For the target COX17 (UniProt Q14061), the log2 fold change is -0.073.

On to C1D (UniProt Q13901), for which the log2 fold change was 0.074.

Consider CHST10 (UniProt O43529), for which the log2 fold change is -0.052.

With CLCN5 isoform 2 (UniProt P51795), the log2 fold change is 0.024.

With CKS2 (UniProt P33552), the log2 fold change is -0.08.

For CRLS1 (UniProt Q9UJA2), the log2 fold change was -0.01.

Consider C6orf120 (UniProt Q7Z4R8), for which the log2 fold change was -0.038.

On to CRTC2 (UniProt Q53ET0), for which the log2 fold change is 0.052.

Regarding CHPT1 (UniProt Q8WUD6), the log2 fold change is -0.198.

In the case of CCNT2 (UniProt O60583), the log2 fold change was 0.061.

On to COX7C (UniProt P15954), for which the log2 fold change was -0.079.

Take COPS3 isoform 2 (UniProt Q9UNS2): the log2 fold change was 0.04.

CASP8 isoform 9 (UniProt Q14790): the log2 fold change was 0.033.

In the case of CAV2 (UniProt P51636), the log2 fold change was -0.046.

For the target CRTC1 isoform 2 (UniProt Q6UUV9), the log2 fold change was 0.046.

Take COMMD3-BMI1 (UniProt R4GMX3): the log2 fold change was 0.002.

With CEBPZOS (UniProt A8MTT3), the log2 fold change was -0.022.

Compound in a further assay: c1ccc([C@@H]2C[C@H]2NC2CCNCC2)cc1
The assay is described as above. In outline:
as §1
For CD84 (UniProt Q9UIB8), the log2 fold change was 0.086.

On to CCDC167 (UniProt Q9P0B6), for which the log2 fold change is 0.073.

For CDCA2 (UniProt Q69YH5), the log2 fold change was -0.077.

COG2 (UniProt Q14746): the log2 fold change was -0.004.

As to CDK19 (UniProt Q9BWU1), the log2 fold change is 0.019.

In the case of CNN1 (UniProt P51911), the log2 fold change is 0.156.

For the target C15orf41 (UniProt Q9Y2V0), the log2 fold change was 0.149.

For the target CASP9 (UniProt P55211), the log2 fold change was 0.12.

On to CPNE5 (UniProt Q9HCH3), for which the log2 fold change is -0.035.

Turning to C19orf54 (UniProt Q5BKX5), the log2 fold change was 0.114.

On to CHAF1A (UniProt Q13111), for which the log2 fold change was -0.045.

On to COX17 (UniProt Q14061), for which the log2 fold change was -0.085.

In the case of CHST10 (UniProt O43529), the log2 fold change is 0.044.

Consider CLCN5 isoform 2 (UniProt P51795), for which the log2 fold change was -0.053.

Regarding CRLS1 (UniProt Q9UJA2), the log2 fold change was 0.003.

With CHPT1 (UniProt Q8WUD6), the log2 fold change is 0.11.

For CLASP2 (UniProt O75122), the log2 fold change is -0.222.

Turning to COMMD3-BMI1 (UniProt R4GMX3), the log2 fold change was 0.154.

Take CDK2AP2 (UniProt O75956): the log2 fold change was 0.012.
